Data: PubChem BioAssay (EPA / NIEHS)
Activity calls are given as the source filed them. Rule for the calls: active = hit-call score of the fitted dose curve at least 0.9, where 1 is the maximum; inactive = score below 0.9.

test: BSK_LPS_SRB: Viability Assessment in the BioMAP Diversity Plus: LPS Assay (AID 2283079); details: primary human HUVEC with PBMC;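 note: measured one day after compound addition; fitted in both directions against DMSO so loss or gain of signal counts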
Experimental: BSK_LPS is a cell-based, multiplexed-readout assay that uses umbilical vein endothelium and peripheral blood mononuclear cells, a human vascular primary cell co-culture, with measurements taken at 24 hours after chemical dosing in a 96-well plate.BSK_LPS_SRB is an assay component measured in the BSK_LPS assay. It measures 0.1% sulforhodamine related to cell death using Sulforhodamine staining technology.Data from the assay component BSK_LPS_SRB was analyzed into 1 assay endpoint. This assay endpoint, BSK_LPS_SRB, was analyzed with bidirectional fitting relative to DMSO as the negative control and baseline of activity. Using a type of viability reporter, gain or loss-of-signal activity can be used to understand changes in the signaling. Furthermore, this assay endpoint can be referred to as a primary readout, because this assay has produced multiple assay endpoints where this one serves a signaling function. To generalize the intended target to other relatable targets, this assay endpoint is annotated to the cell morphology intended target family, where the subfamily is cell conformation.
The levels of cell surface (or secreted, indicated by the prefix "s") biomarker endpoints were measured by ELISA. Overt cytotoxicity to cells in confluent adherent cultures (all systems other than the BT system) was assessed by measuring total protein levels using sulforhodamine B (SRB) staining in parallel cultures at the time of biomarker measurements, indicated as SRB endpoints. For proliferation assays for adherent cell types, individual cell types are cultured at sub-confluence and relative cell numbers quantified by SRB staining at time points optimized for each system (48 h: 3C and CASM3C systems; 72 h: BT and HDF3CGF systems; 96 h: SAg system). SRB was performed by staining cells with 0.1% SRB after fixation with 10% TCA and reading wells at 560 nm.Viability and proliferation of PBMC (T cells) was quantified by Alamar Blue reduction for the SAg and BT systems. For PBMC viability (referred to as PBMC Cytotoxicity within the assay endpoint names), cells were plated (75,000/well in a 96-well plate) and then chemical samples added for 1 h before addition of activators, SEB and TSST-1 (20 ng/mL final concentration each). Cells were incubated for 90 h. Then, Alamar Blue (20 uL/well) (Invitrogen, Cat DAL1100) was added for 6 h, and the plates were read with a fluorescence microplate reader at 546/580 nm (excitation/emission). For PBMC proliferation, cells were plated and activated as above but incubated for only 16 h prior to addition of Alamar Blue. Plates were read after 6 h.

| Structure (SMILES) | outcome | AC50 |
| --- | --- | --- |
| C=C(C)[C@H]1CC=C(C)C(=O)C1 | inactive | – |
| C=C(C)C(=O)OCC(CC)(COC(=O)C(=C)C)COC(=O)C(=C)C | inactive | – |
| CC(=O)C1(C)CC2=C(CCCC2(C)C)CC1C (stereo not given) | – | 13.3 µM (active) |
| CCCCCCCCCCCCCCCC(=O)OC/C=C(C)/C=C/C=C(C)/C=C/C1=C(C)CCCC1(C)C | inactive | – |
| O=C(Nc1ccc2c(O)c(N=Nc3ccc(N=Nc4ccc(S(=O)(=O)O)cc4)cc3)c(S(=O)(=O)O)cc2c1)c1ccccc1 | inactive | – |
| CC(C)(C)CC(C)(C)c1ccc(OCCOCC[N+](C)(C)Cc2ccccc2)cc1 | – | 8.5 µM (active) |
| C1=CC2C3C=CC(C3)C2C1 (stereo not given) | inactive | – |
| CC(CN=Cc1ccccc1O)N=Cc1ccccc1O (stereo not given) | inactive | – |
| O=C1c2ccccc2C(=O)c2c(O)ccc(O)c21 | inactive | – |
| COc1cc(Cl)c(OC)cc1N | inactive | – |
| CCCCCC(C=O)=Cc1ccccc1 | – | 32.8 µM (active) |
| CC1(C)CCC[C@]2(C)[C@H]3CCO[C@]3(C)CC[C@@H]12 | inactive | – |
| CCC(C)c1cc([N+](=O)[O-])cc([N+](=O)[O-])c1OC(=O)OC(C)C (stereo not given) | – | 11.9 µM (active) |
| COc1ccc(OC)c(N=Nc2c(O)ccc3ccccc23)c1 | inactive | – |
| CSCCC=O | inactive | – |
| CCCCN(CCCC)C(=O)N(CCCC)CCCC | – | 30.2 µM (active) |
| C=C(C)C(=O)OCCOCCOCCOC(=O)C(=C)C | inactive | – |
| CC(C=O)Cc1ccc(C(C)(C)C)cc1 (stereo not given) | – | 32.6 µM (active) |
| CC(=O)Nc1ccc(C(=O)CCl)cc1 | – | 9.55 µM (active) |
| IC(I)I | inactive | – |

| Structure (SMILES) | outcome | AC50 |
| --- | --- | --- |
| CC1(C)C2=CCCC(C)(C)[C@]23CC[C@H]1C3 | inactive | – |
| CCCCCCC(CO)CCCC (stereo not given) | inactive | – |
| CC(=O)c1c(C)c([N+](=O)[O-])c(C(C)(C)C)c([N+](=O)[O-])c1C | inactive | – |
| CN(C)C(=O)Nc1ccc(Oc2ccc(Cl)cc2)cc1 | inactive | – |
| CN(c1nccc(=O)[nH]1)C1CCN(c2nc3ccccc3n2Cc2ccc(F)cc2)CC1 | inactive | – |
| CCCCOC(=O)CCCCCCCC(=O)OCCCC | inactive | – |
| CS(=O)(=O)c1ccc(C2=C(c3ccccc3)C(=O)OC2)cc1 | – | 1.98 µM (active) |
| CCN(CC)C(=O)N(CC)CC | inactive | – |
| CCOC(=O)C(C#N)=C(c1ccccc1)c1ccccc1 | inactive | – |
| C[C@@H]1CCN(C(=O)[C@H](CCCN=C(N)N)NS(=O)(=O)c2cccc3c2NC[C@H](C)C3)[C@@H](C(=O)O)C1 | inactive | – |
| O=C1OC2(c3ccccc31)c1ccc(O)c(Br)c1Oc1c2ccc(O)c1Br | inactive | – |
| O=C1OC[C@H](Cc2cccc(O)c2)[C@H]1Cc1cccc(O)c1 | inactive | – |
| C=C(C)C(=O)OCCOCCOCCOCCOC(=O)C(=C)C | inactive | – |
| Cc1cc(CCC(=O)OCCOCCOCCOC(=O)CCc2cc(C)c(O)c(C(C)(C)C)c2)cc(C(C)(C)C)c1O | inactive | – |
| O=CN1CCOCC1 | inactive | – |
| CC=Cc1ccc(OCC)c(O)c1 | inactive | – |
| CN(C)C(=S)SC(=S)N(C)C | inactive | – |
| CS(=O)(=O)OCCCCOS(C)(=O)=O | inactive | – |
| c1ccc2cc(Nc3ccc(Nc4ccc5ccccc5c4)cc3)ccc2c1 | inactive | – |
| c1ccc(CCc2ccccc2)cc1 | – | 36.4 µM (active) |
